Reference: PubChem BioAssay (NCI)
This is part of a sample that, as a whole, favours compounds with a hit. Of some 83,000 tested, about 20% had one in any assay.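 Single-concentration screen, 48 h exposure, 96-well plates. Endpoint: percent growth. Below 10 = active.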 Calls of active or inactive are those of the source.

How the values were obtained:
Assay in all cases: NCI-60 one-dose screen, 48 h (100 = growth as untreated, 0 = no growth, -100 = all killed)
Conditions in all cases: 10 µM unless noted
[1] = system: DU-145 prostate
[2] = system: K-562 leukemia
[3] = system: MALME-3M melanoma
[4] = system: MDA-MB-231 breast
[5] = system: RXF 393 renal
[6] = system: SF-268 CNS
[7] = system: SF-295 CNS
[8] = system: SF-539 CNS
[9] = system: UACC-257 melanoma
[10] = system: M14 melanoma
[11] = system: HCT-15 colon
[12] = system: HT29 colon
[13] = system: SNB-75 CNS
[14] = system: SNB-19 CNS
[15] = system: U251 CNS
[16] = system: PC-3 prostate
[17] = system: SK-MEL-5 melanoma
[18] = system: UACC-62 melanoma
[19] = system: LOX IMVI melanoma
[20] = system: SK-MEL-28 melanoma

Measured: growth

CCNc1ncnc2n[nH]nc12
inactive: [1] 104% | [2] 97% | [3] 102% | [4] 111% | [5] 112% | [6] 99.5% | [7] 95% | [8] 101% | [9] 92.9% | [10] 99.7% | [11] 98.4% | [12] 100% | [13] 94.8% | [14] 96.4% | [15] 95.3% | [16] 82.3% | [17] 98.7% | [18] 99.3% | [19] 102% | [20] 107%

CC(=S)Nc1ccccc1
inactive: [1] 103% | [2] 101% | [3] 89% | [4] 95.5% | [5] 107% | [6] 107% | [7] 105% | [8] 102% | [9] 82.7% | [10] 96.6% | [11] 99.4% | [12] 94.3% | [13] 87.3% | [14] 97.8% | [15] 96.2% | [16] 84.9% | [17] 98% | [18] 96.8% | [19] 91.2% | [20] 112%

Nc1nc(Cl)cc(NCCCCNc2cc(Cl)nc(N)n2)n1
inactive: [1] 104% | [2] 101% | [3] 145% | [4] 114% | [5] 123% | [6] 112% | [7] 121% | [8] 96.5% | [9] 105% | [10] 117% | [11] 114% | [12] 109% | [13] 108% | [14] 101% | [15] 99.6% | [16] 95.8% | [17] 111% | [18] 101% | [19] 96.9% | [20] 118%

COc1cc(-c2nc3ccccc3s2)ccc1OCc1nc2n(n1)S(=O)(=O)c1ccccc1N2C
inactive: [1] 87.7% | [2] 71.1% | [3] 39.4% | [4] 84.6% | [5] 58.3% | [6] 94.4% | [7] 61.3% | [8] 52.4% | [9] 104% | [10] 76.8% | [11] 91.5% | [12] 100% | [13] 41% | [14] 91% | [15] 73.2% | [16] 80.8% | [17] 82.1% | [18] 103% | [19] 72.3% | [20] 103%

CC(=O)Cc1cccnc1
inactive: [1] 110% | [2] 86.7% | [3] 103% | [4] 99.9% | [5] 103% | [6] 104% | [7] 99.2% | [8] 102% | [9] 96.8% | [10] 101% | [11] 107% | [12] 106% | [13] 104% | [14] 98.8% | [15] 98.6% | [16] 94.3% | [17] 101% | [18] 95.6% | [19] 99.9% | [20] 113%

Clc1ccc(OCc2nc(-c3ccccc3)n[nH]2)c(Cl)c1
inactive: [1] 109% | [2] 111% | [3] 104% | [4] 98.8% | [5] 108% | [6] 96.6% | [7] 97.8% | [8] 99.4% | [9] 97.8% | [10] 106% | [11] 101% | [12] 101% | [13] 93.6% | [14] 99.3% | [15] 95.5% | [16] 87.3% | [17] 100% | [18] 95.6% | [19] 94.6% | [20] 110%

COc1cc(Cn2cc3c(c2)-c2onc(CO)c2CC3)cc(OC)c1OC
inactive: [1] 103% | [2] 78.5% | [3] 79.7% | [4] 103% | [5] 95.8% | [6] 96% | [7] 92.1% | [8] 96.8% | [9] 93.2% | [10] 85.8% | [11] 89% | [12] 104% | [13] 82% | [14] 94.5% | [15] 97.6% | [16] 88.7% | [17] 83.3% | [18] 80.3% | [19] 94.7% | [20] 93.7%

C=CCn1c(SCC(=O)Nc2ccc(/C(C)=N\O)cc2)nnc1-c1cc(-c2ccc(OC)cc2)nc2ccccc12
inactive: [1] 60.6% | [2] 19.1% | [3] 66.4% | [4] 33.7% | [5] 42.2% | [6] 51.5% | [7] 19.8% | [8] 20.2% | [9] 44.1% | [10] 36.3% | [11] 36.3% | [12] 42% | [13] 57.4% | [14] 44.5% | [15] 29.8% | [16] 29.9% | [17] 36.4% | [18] 37.7% | [20] 61.7%
active: [19] -65.4%

COc1ccc(CNc2nc3ccccc3c3c(=O)c4ccccc4sc23)cc1OC
inactive: [1] 74% | [2] 69.3% | [3] 66.6% | [4] 61.5% | [5] 61% | [6] 78.7% | [7] 68.3% | [8] 81% | [9] 88.6% | [10] 86.2% | [11] 90.2% | [12] 73% | [13] 21.8% | [14] 86.5% | [15] 79.8% | [16] 72.9% | [17] 78% | [18] 68.8% | [19] 82.7% | [20] 93.3%

CC(/C=C/C=C(\C)[C@H](O)[C@H](C)C(=O)O[C@H]1C[C@H](C)C=C2C=C[C@@]3(C)O[C@@H](O)CC(=O)[C@]3(C)[C@H]21)=C\C=C\C(=O)O
active: [1] 4.82% | [2] 5.89% | [3] -57% | [5] -49.5% | [6] 7.59% | [7] 2.34% | [8] -15.9% | [9] 2.06% | [10] -51.3% | [12] 0.326% | [13] -14.2% | [14] -0.761% | [15] -3.9% | [16] 7.61% | [17] -69% | [18] -32% | [19] 6.81% | [20] -0.848%
inactive: [4] 19.8% | [11] 17.3%

CSc1ccc(C(=O)C[n+]2cccc(C)c2)cc1
inactive: [1] 109% | [2] 102% | [3] 96.6% | [4] 107% | [5] 107% | [6] 99.4% | [7] 98.4% | [8] 99.7% | [9] 98.2% | [10] 103% | [11] 103% | [12] 99.8% | [13] 90.7% | [14] 97.8% | [15] 101% | [16] 96% | [17] 100% | [18] 95.1% | [19] 103% | [20] 105%

CC(C)(C)NCC(O)COc1c(Br)c(Br)c(Br)c2c1OC(C)(C)C2 (stereo not given)
inactive: [9] 107%
active: [1] -59.5% | [2] -34.9% | [3] -82.8% | [4] -65.6% | [5] -52.5% | [6] 4.14% | [7] -63% | [8] -84.5% | [10] -72.6% | [11] -66.9% | [12] -72.7% | [13] 5.77% | [14] -47.2% | [15] -92.4% | [16] -90.2% | [17] -97% | [18] -79.8% | [19] -90.9% | [20] -83.7%

NN=C(c1ccc(Cl)cc1)c1ccc(Cl)cc1
inactive: [1] 116% | [2] 105% | [3] 121% | [4] 106% | [5] 109% | [6] 96.6% | [7] 91.1% | [8] 104% | [9] 94.5% | [10] 106% | [11] 90.4% | [12] 96.7% | [13] 96.3% | [14] 98.9% | [15] 102% | [16] 101% | [17] 107% | [18] 100% | [19] 77.1% | [20] 117%

COc1ccccc1N1CCN(CC(O)COc2c(Br)c(Br)c(Br)c3c2OC(C)(C)C3)CC1 (stereo not given)
inactive: [1] 97.2% | [2] 11% | [3] 67.2% | [4] 44.9% | [5] 40.2% | [6] 131% | [7] 29.8% | [8] 94.1% | [9] 96.9% | [10] 29.9% | [11] 24.6% | [13] 71% | [14] 60.8% | [15] 52.7% | [16] 18.9% | [18] 56.6% | [19] 18.5% | [20] 90.4%
active: [12] 5.44% | [17] 7.43%

COc1ccc2c(c1)/C(=C/c1c(-c3cc(OC)c(OC)c(OC)c3Br)nc3sccn13)C(=O)N2
inactive: [1] 114% | [2] 76% | [3] 62.1% | [4] 81.4% | [5] 118% | [6] 116% | [7] 105% | [8] 95.3% | [9] 110% | [10] 115% | [11] 109% | [12] 103% | [13] 109% | [14] 106% | [15] 93.4% | [16] 82.6% | [17] 83.1% | [18] 69.2% | [19] 64.7% | [20] 123%
